Source: PubChem
FBW7 activator: human FBW7 E3 ligase activation, primary screen. AlphaScreen FBW7–phospho-cyclin E peptide binding, activator screen. normalized activity (activation), % at 26.1 µM. 650,000 tested, 0.13% active. AID 1259310; in the data active means normalized activity above about 1.9%;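 further: purified mutant Fbw7 with reduced substrate affinity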
GPR151 ag: activators of human GPR151 | 650,000 tested, 1% active | activation, % at 11.2 µM | PathHunter beta-arrestin GPR151 cells, luminescence | Q8TDV0 | AID 1508602; in the data active means activation above about 4.9%;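 further: 0% = median of compound wells and 100% = cells with positive control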
TEAD-YAP inh: TEAD-YAP interaction inhibition; HEK-TIYL cells, TEAD-Gal4/YAP UAS-luciferase luminescence; inhibition, % at 9.12 µM; 640,000 tested, 1.4% active; AID 1259422; in the data active means inhibition above about 32%;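 further: 0% = median of test compound wells and 100% = reference inhibitor wells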
MITF primary: inhibitors of human MITF; AID 1259374; 650,000 tested, 0.91% active; inhibition, % at 2.6 µM; O75030; AlphaScreen MITF homodimerization, bead proximity signal; in the data active means inhibition above about 50%;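 further: 0% = vehicle wells with protein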
Target sequence (O75030 whole entry, looked up): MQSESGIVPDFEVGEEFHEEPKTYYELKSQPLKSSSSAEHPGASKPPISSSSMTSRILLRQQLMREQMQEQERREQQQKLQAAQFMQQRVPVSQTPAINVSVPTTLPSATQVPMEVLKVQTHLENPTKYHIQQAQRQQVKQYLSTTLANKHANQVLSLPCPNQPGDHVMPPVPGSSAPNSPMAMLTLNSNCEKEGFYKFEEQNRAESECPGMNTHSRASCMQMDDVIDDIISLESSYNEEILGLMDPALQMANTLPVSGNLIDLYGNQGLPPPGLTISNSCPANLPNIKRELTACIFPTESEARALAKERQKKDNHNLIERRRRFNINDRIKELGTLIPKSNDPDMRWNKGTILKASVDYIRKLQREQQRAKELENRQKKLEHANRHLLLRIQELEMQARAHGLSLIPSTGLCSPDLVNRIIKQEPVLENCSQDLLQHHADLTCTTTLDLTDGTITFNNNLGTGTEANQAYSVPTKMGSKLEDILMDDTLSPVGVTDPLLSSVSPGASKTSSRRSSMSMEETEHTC
Numbers without * were called inactive. This is a sample that favours compounds with a hit; in the whole collection about 3.5% have one here.

Screening C=CCc1cccc(/C=N/NC(=O)C[n+]2ccccc2)c1O returned FBW7 activator 0, GPR151 ag -1, TEAD-YAP inh 60* and MITF primary 29.
For N#C/C(=C\c1ccco1)C(=O)Nc1ccc(C(=O)O)cc1 the results were FBW7 activator 0, GPR151 ag -2, TEAD-YAP inh -6 and MITF primary 8.
`CC(Nc1ncnc2sccc12)c1ccccc1` (stereo unspecified) gave FBW7 activator 0, GPR151 ag 3, TEAD-YAP inh 53* and MITF primary -4.
CCOC(=O)c1c(C)c(C(=O)Nc2cc(C)ccc2OC)c(C)n1CC was read as FBW7 activator 0, GPR151 ag 1, TEAD-YAP inh 41* and MITF primary 3.
Screening C=C(C)CNC(=S)Nc1ccccn1 returned FBW7 activator 0, GPR151 ag 0, TEAD-YAP inh 9 and MITF primary -5.
CCCOc1ccc(C2C(C(=O)OCC)=CN(Cc3ccc(OC)cc3)C=C2C(=O)OCC)cc1OC was read as FBW7 activator 0, GPR151 ag -1, TEAD-YAP inh -11 and MITF primary -15.
Screening CC1CN(C(=O)c2c(NC(=O)c3ccccc3Cl)sc3c2CCC(C(C)(C)C)C3)CC(C)O1 (stereo unspecified) returned FBW7 activator 0, GPR151 ag 1, TEAD-YAP inh 73* and MITF primary 1.
For N=C1/C(=C\c2ccc([N+](=O)[O-])o2)C(=O)N=C2SC(N3CCCCC3)=NN12 the results were FBW7 activator 0, GPR151 ag -1, TEAD-YAP inh -1 and MITF primary 67*.
Oc1ccc(/C=N/Nc2nn[nH]n2)c(O)c1O was read as FBW7 activator -1, GPR151 ag 0, TEAD-YAP inh 4 and MITF primary 95*.
COc1cccc2c1OC1(CCC(C)CC1)N1N=C(c3ccc(C)o3)CC21 (stereo unspecified) was read as FBW7 activator 0, GPR151 ag -3, TEAD-YAP inh 33* and MITF primary 10.
For Cc1sc2ncnc(NCC3COc4ccccc4O3)c2c1C (stereo unspecified) the results were FBW7 activator 0, GPR151 ag 0, TEAD-YAP inh 48* and MITF primary 5.
`CN(C)c1nc(Nc2ccc(F)cc2)c2cnn(C)c2n1` gave FBW7 activator 0, GPR151 ag 2, TEAD-YAP inh -3 and MITF primary 2.
CCCCCCn1nc(C(=O)Nc2cc(C(N)=O)cc(C(N)=O)c2)c2ccccc2c1=O was read as FBW7 activator 2.1*, GPR151 ag 2, TEAD-YAP inh -4 and MITF primary -11.
Screening CCOC(=O)C1CCCN(C(=S)Nc2cc(OC)c(Cl)cc2OC)C1 (stereo unspecified) returned FBW7 activator 0, GPR151 ag 2, TEAD-YAP inh 4 and MITF primary 3.
`COc1ccc(-c2c(Nc3ccc(C)c(F)c3)c(=O)c2=O)cc1` gave FBW7 activator 1, GPR151 ag -1, TEAD-YAP inh -11 and MITF primary 79*.
OCCCNc1cc(-c2ccccn2)nc(-c2ccccn2)n1 was read as FBW7 activator -1, GPR151 ag 4, TEAD-YAP inh 3 and MITF primary 115*.
`COc1ccc(/C=C2/C(=O)OCc3cc(OC)c(OC)cc32)cc1` gave FBW7 activator 0, GPR151 ag 1, TEAD-YAP inh 45* and MITF primary 6.
Screening Cc1cc(I)ccc1S(=O)(=O)NCc1ccccn1 returned FBW7 activator 0, GPR151 ag -1, TEAD-YAP inh 8 and MITF primary -7.
Cc1ccc(OCCN(C)C(=O)CCC2(Cc3ccco3)CCC(=O)N2)cc1 (stereo unspecified) was read as FBW7 activator 0, GPR151 ag 2, TEAD-YAP inh 8 and MITF primary -3.
COc1ccc2c(c1)OCC(c1nc3cc(-c4cn[nH]c4)c(F)cc3[nH]1)C2 (stereo unspecified) was read as FBW7 activator 0, GPR151 ag 0, TEAD-YAP inh 84* and MITF primary -5.
Screening CN1CCN(S(=O)(=O)c2ccc3[nH]cc(C(=O)NCCc4ccccc4)c(=O)c3c2)CC1 returned FBW7 activator 0, GPR151 ag -1, TEAD-YAP inh 0 and MITF primary 2.
Screening COc1ccc(Cc2cnc(NC(=O)c3sc4ccccc4c3Cl)s2)cc1 returned FBW7 activator 0, GPR151 ag 2, TEAD-YAP inh 48* and MITF primary -22.
`Cn1c(=O)c2c(nc(Cl)n2Cc2c(F)cccc2Cl)n(C)c1=O` gave FBW7 activator 0, GPR151 ag 2, TEAD-YAP inh 1 and MITF primary 2.
Screening O=C(CSc1ncccc1C(=O)NCCC1=CCCCC1)Nc1ccccc1C(F)(F)F returned FBW7 activator 0, GPR151 ag 0, TEAD-YAP inh 3 and MITF primary 9.
`CCOC(=O)C1=C(C)OC(N)=C(C#N)C1c1ccc(F)cc1F` (stereo unspecified) gave FBW7 activator 0, GPR151 ag 0, TEAD-YAP inh 1 and MITF primary 11.
CCN(CC)S(=O)(=O)c1cc(C(=O)Oc2cccc(NC(=O)c3ccc(Br)cc3)c2)ccc1C was read as FBW7 activator 0, GPR151 ag 0, TEAD-YAP inh 20 and MITF primary -7.
For Cc1cc(C(=O)NN2C(=O)c3ccccc3C2=O)n[nH]1 the results were FBW7 activator 0, GPR151 ag -1, TEAD-YAP inh 4 and MITF primary 4.
`CC(C)n1cnc2c(NCc3nc4ccccc4[nH]3)nc(-c3ccc(C(=O)NC4CC4)cc3)nc21` gave FBW7 activator 0, GPR151 ag -1, TEAD-YAP inh 78* and MITF primary 18.
Screening O=C(O)c1ccc2nc(-c3ccccc3)sc2c1 returned FBW7 activator 0, GPR151 ag -5, TEAD-YAP inh -13 and MITF primary 19.
`CCCOC(=O)C1=C(C)NC2=C(C(=O)CC(c3ccc(OC)c(OC)c3)C2)C1c1ccccc1F` (stereo unspecified) gave FBW7 activator 0, GPR151 ag 3, TEAD-YAP inh 41* and MITF primary -11.
Screening COc1ccc2cc3c(N)nn(C(=O)c4ccccc4Cl)c3nc2c1 returned FBW7 activator 0, GPR151 ag -2, TEAD-YAP inh 45* and MITF primary 9.
O=C(NCc1cccs1)c1ccc(N2CC3CC(C2)c2cccc(=O)n2C3)c(NC(=O)c2ccc(F)cc2)c1 (stereo unspecified) was read as FBW7 activator 0, GPR151 ag 1, TEAD-YAP inh 7 and MITF primary 0.
For CCCSc1nnc(Sc2nnnn2-c2ccccc2)s1 the results were FBW7 activator 0, GPR151 ag 1, TEAD-YAP inh 56* and MITF primary 3.
`Oc1cccc2ccc(/C=C/c3ccccc3)nc12` gave FBW7 activator 0, GPR151 ag -7, TEAD-YAP inh 32* and MITF primary 2.
Screening O=C(c1nc2sccn2c1CNCC(c1ccccn1)N1CCOCC1)N1CCCC1 (stereo unspecified) returned FBW7 activator 0, GPR151 ag 1, TEAD-YAP inh 9 and MITF primary 11.
C=CCN1CCN(c2c(Cl)cccc2NC(=O)c2cnccn2)CC1 was read as FBW7 activator 1, GPR151 ag -1, TEAD-YAP inh -23 and MITF primary 12.
